PINK1 expr mod – changes PINK1 expression; hit rate 0.2% among 410,000; AID 624263; PINK1 immunofluorescence, high-content cytometry, 24 h; Potency, µM (titrated, usually from 76.6 µM), inactives show at the top dose activation (PINK1 increase), actives largely listed as activators; active = well fitted activation curve with a large enough effect; inconclusive = small, poorly fitted or top-dose-only effect; cell line not stated here; also: potency is read from the fitted curve at half-maximal effect; % of control where 0% means no effect; nearly all actives have a fitted effect of over 65% in size
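Measures PINK1 amount and localization on or inside mitochondria by immunofluorescence. Stable cells get compounds at 5 concentrations for 24 hours before fixation and staining; CCCP controls included.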
TCR act – activates T cell receptor signaling. primary human leukocytes, anti-CD3, IL-2 HTRF, 48 h. Potency, µM (top dose mostly 9.22 µM), without a hit: at the highest dose activation of IL-2 secretion, most hits filed as activators. 330,000 tested, under 10 active. AID 504894; also: % of control where 0% means no effect
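Primary human leukocytes were stimulated with a-CD3 beads plus compounds for 48 hr without co-stimulation; secreted IL-2 was quantified by HTRF using a-IL-2-K (europium cryptate) and a-IL-2-d2, excited at 320nm with acceptor emission read at 665nm.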
BRCA1 expr act – increases BRCA1 expression; hit rate 1.1% among 380,000; Potency, µM (doses to about 46.1 µM), for the others: at the top dose activation, actives largely listed as activators; MCF7-BRCA1-FFLuc reporter, luminescence, 48 h; response scale: scaled: vehicle 0%, 10 µM genistein 100%; also: potency is read from the fitted curve at half-maximal effect; nearly all actives have a fitted effect of over 80% in size
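Luminescence from a BRCA1-driven firefly luciferase in MCF7 cells was the read-out, taken 15 min after substrate addition following 48 h compound exposure at 37 °C. Data were normalized to a 10 microM genistein control and DMSO vehicle.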
pAkt inh – inhibitors of Akt phosphorylation; Neuro2A IGF-stimulated pAkt S473 HTRF, 20 min; active compounds read low; activity change, % for hits at 50 µM; hit rate 0.32% among 360,000; in the data active = activity change below about -80%; inconclusive = mostly about -51% to -80%; also: % is scaled to controls: 0 for no effect and ±100 for the full control effect
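Neuro2A cells in DMEM with 0.5% FBS, overnight at 37 deg C, given compound at single 50 µM final, then IGF (6 nM final) for 20 min at 37 deg C. Lysed; phospho-Akt Ser473 by HTRF after 24 h, 665/615 ratio.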
An asterisk follows results filed as active; i = inactive; ? = inconclusive; · = not tested or not shown; [ ] = remark or other dose. Rows were chosen to be rich in hits. Some 1.5% of all compounds tested hit in one or more screens of this group. Unless noted, calls follow the shape of the dose curve; as a rule, active = well fitted curve in the direction sought with a large enough effect; inconclusive = small, poorly fitted or top-dose-only effect, or another doubt; inactive = no such curve, though single readings can be large; an effect the other way counts as inactive or inconclusive.

SMILES	PINK1 expr mod	TCR act	BRCA1 expr act	pAkt inh
O=C(CN1C(=O)CCn2nc(-c3ccccc3)cc21)NCc1ccc(Cl)cc1	0%	·	·	·
COc1cc(=O)n2c(c1C(=O)NC(C)c1ccco1)CCN(C(=O)c1ccc(F)cc1Cl)CC2 (centres undefined)	1%	·	·	·
COc1ccccc1-c1ccc(NC2CCCCC2)nn1	1%[38.3 µM]	-2%[46.1 µM]	7.1µM*	i
COc1ccc2c(c1)OC(C)CN(CCNC(=O)c1csc(-c3cccs3)n1)C2 (centres undefined)	-1%	·	·	·
COc1cc(/C=N\NC(C)=O)ccc1OC/C=C/c1ccccc1	3%	12%	4%	i
CCNC(=S)NNC(=O)c1cc(-c2cccc(C)c2)nc2ccccc12	0%[38.3 µM]	·	4.5µM*	i
CC(=O)c1ccc(C(=O)NCc2nc(-c3ccccc3NC(=O)c3cc(C)oc3C)oc2C)cc1	-1%	·	·	·
COc1ccc(Nc2cc(C)c3c(O)cccc3n2)cc1	-1%	5%	?	i
Cc1[nH]c2c(F)cccc2c1CC(=O)NCCN1Cc2ccccc2OC(C)C1 (centres undefined)	0%	·	·	·
c1ccc(-c2noc(-c3ccno3)n2)nc1	3%	7%	66%	i
COc1ccc(NC(=S)N2CCC(c3ccccc3)C2)cc1 (centres undefined)	-3%	4%	2.8µM*	i
NC(=O)C1CCN(c2nc(-c3cccs3)cs2)CC1	0%	1%	1.3µM*	·
Cn1c(O)c(/C=C2\C=Nc3ccccc32)sc1=Nc1ccc(C(=O)O)cc1	1%	-11%	-73%	i
Cc1ccc(/C=C2/NC(=O)N(Cc3ccccc3)C2=O)s1	14µM*	·	19%	i
CCCCNc1c(-c2ccc(-c3cccc(Cl)c3)cc2)nc2ccccn12	?	-4%	8.9µM*	i
Cc1cc(CNC(=O)c2cnn(-c3nccc(-c4ccc5c(c4)OCO5)n3)c2C2CC2)on1	1%	·	·	·
CCC1=C/C(=C/c2sc3ccccc3[n+]2CC)CC(C)(C)C1	13%	2%	-37%	i
COC(=O)c1c(OCc2cccnc2)cc(=O)n2c1CCN(C(=O)c1cccc(N(C)C)c1)CC2	1%	·	·	·
Cc1ncc2c(c1CNS(=O)(=O)N(C)C)CCN(C(=O)/C=C/c1ccccc1)C2	0%	·	·	·
CCN=C1SC(CC(=O)NC2CCCCC2)C(=O)N1CC (centres undefined)	3%[38.3 µM]	0%	2%	i
CCOc1ccc(-c2nc(CSc3nnc(N)s3)cs2)cc1OC	-3%	4%	38%	i
CCCCCCn1c(C)nc2c(c1=O)c1nc3ccccc3nc1n2/N=C/c1ccco1	1%	3%	-22%	-108%*
CC(C)(C)CC(=O)O/N=C(\N)c1ccccn1	5%	-2%[46.1 µM]	5µM*	i
Cc1ncc2c(c1CNC(=O)c1cncs1)CCN(C(=O)c1cc(F)c(F)cc1F)C2	-1%	·	·	·
COc1ccc(COc2ccsc2C(=O)Nc2ccc(Cl)c(Cl)c2)cc1	10µM*	·	-76%	i
SMILES	PINK1 expr mod	TCR act	BRCA1 expr act	pAkt inh
COC(=O)Cn1c(SCc2ccccc2)nc2ccccc21	-2%	-3%	7.9µM*	i
CN(C)C(=O)c1ccc(-c2nccc(NCc3cccnc3)n2)cc1	0%	·	·	·
COCc1c(C(=O)NC2CCCC2)cnn1-c1nccc(-c2cc(C)sc2C)n1	1%	·	·	·
CCc1cc2c(=O)c(Oc3ccccc3F)c(C)oc2c(CN(C)C)c1O	2%	-8%	0%	-104%*
Cc1nonc1NC(=O)CSc1nc2ccc(Cl)cc2[nH]1	14%	-9%	-12%	i
Cc1ccc(N2C(=O)c3cccc4c(N)ccc(c34)C2=O)c2cccnc12	40µM*	-5%	-44%	i
COc1cc(CNc2nc(C)c(-c3ccn(C4Cc5ccccc5C4)n3)s2)cc2c1OCO2	6%	·	·	·
CCCCn1c(NC(=O)c2ccccc2Cl)c(C#N)c2nc3ccccc3nc21	40µM*	-7%	-106%	i
C/C(=N\NC(=O)c1sccc1C)c1ccncc1	-1%	2%	?	i
COc1ccc(CN2CCCC(n3cc(C(=O)NC4CCCC4)nn3)C2)c(O)c1 (centres undefined)	3%	·	·	·
O=C1c2ccsc2SCCN1Cc1ccc(Cl)cc1	0%	-12%	-15%	-124%*
Cc1ncc2c(c1CNC(=O)/C=C/c1cccs1)CCN(C(=O)c1ccc3c(c1)OCCO3)C2	3%	·	·	·
Cc1ccc2c(CN3CCC(C)CC3)cc(=O)oc2c1	4%[38.3 µM]	2%	3.2µM*	i
COc1ccc(S(=O)(=O)N2CCOCC2)cc1	0%	·	10%	·
CCN(c1cccc(C)c1)c1ncnc2c1cnn2-c1cccc(Cl)c1	2%	·	·	·
Cc1cc(NCCCn2ccnc2)n2ncc(-c3ccccc3)c2n1	0%	3%	?	-90%*
O=C(NCc1ccc(F)cc1)Nc1ccccc1	-1%	-4%	10µM*	i
Cn1cccc1-c1cc(C(=O)N/N=C/c2ccccc2Cl)[nH]n1	-1%	-28%	8.9µM*	i
N#CCCCc1cn(-c2nc3ccccc3s2)nn1	0%	·	10µM*	i
COc1ccc(-c2cn3nc(SCC(=O)NC4CCCCC4)ccc3n2)cc1	2%	1%	1.3µM*	i
COc1ccc(N2C(=O)CC(Cc3ccccc3OC)C2=O)cc1 (centres undefined)	1%	0%	4%	i
O=C(NCc1ccccn1)c1ccc(-c2ccccc2)cc1	2%	-5%	13µM*	i
COC(=O)c1cc(CNC(=O)c2cccc(F)c2)cc(NC(=O)c2ccccc2OC)c1	-1%	·	·	·
Cc1ccc(/C=C2/Sc3ccc(C(=O)NCc4ccccn4)cc3NC2=O)cc1	28µM*	7%	15%	i
N#CCCn1c(C2CCCCC2)nc2ccccc21	-1%	-6%	-1%	-122%*
SMILES	PINK1 expr mod	TCR act	BRCA1 expr act	pAkt inh
COc1ccc(CNC(=O)c2cnn(-c3ncc4c(n3)-c3ccccc3CC4)c2C)cc1OC	1%	·	·	·
Cc1c(C(=O)N2CCCCC2)sc2ncnc(NCCN(C)C)c12	1%	·	·	·
O=C(Cn1cnc2c(oc3ccccc32)c1=O)c1ccccc1	-2%	·	7.1µM*	i
O=C(NCCCCc1ccccc1)c1ccccc1	0%	·	19%	i
CCN(CC)S(=O)(=O)c1ccc(-c2nnc(SCc3nnc(-c4ccc(C)cc4)o3)n2CC)cc1	·	1%	-2%[1.84 µM]	·
CSc1nccn1CC(=O)Nc1ccc(F)cc1	0%	-2%	4%	-114%*
COc1ccc(C2NN=C(c3ccc(C)cc3)S2)cc1 (centres undefined)	7%	-3%	1.8µM*	i

Compound activity deposited in PubChem BioAssay by National Center for Advancing Translational Sciences (NCATS).
